Screens as filed in PubChem.
Shn3 inh set2: reduction of Shn3 3'UTR firefly luciferase signal, primary screen, Schnurri-3 inhibitor project, cell-based, Clone20 osteoblasts, set 2; actives 0.52% (n = 360,000); inhibition, % at 12.5 µM; Clone20 osteoblast Shn3 3'UTR firefly luciferase, 24 h; AID 588674, 2011;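 active = mean inhibition of at least 75% with every replicate also reaching 75%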;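 note: 0% = median of neutral control wells and 100% = pilot-screen positive control compound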
Jurkat NFkB inh: inhibitors of induced NF-kB luciferase reporter, primary screen, TCR NF-kB activation inhibitor project, cell-based, luminescence, uHTS | Jurkat, PMA/ionomycin-induced NF-kB luciferase reporter | inhibition, % at 4 µM | actives 0.53% (n = 330,000); in the data active = inhibition above about 50%
697 NFkB inh: inhibitors of PMA/ionomycin-induced NF-kB reporter, 697 cells, primary screen, B-cell NF-kB inhibitor project, cell-based, luminescence, uHTS | inhibition, % at 4 µM | actives 0.33% (n = 330,000) | 697 B-cell NF-kB luciferase reporter, 16 h; in the data active = inhibition above about 35%
Mdm2 MdmX PPI: inhibitors of human Mdm2-MdmX association, primary screen, cell-based, luminescence, split luciferase, SaOS-2, uHTS | inhibition, % at 8 µM | actives 3% (n = 330,000) | AID 485346, 2010 | SaOS-2 split-luciferase Mdm2/MdmX complementation | Protein Mdm4 (Homo sapiens) + E3 ubiquitin-protein ligase Mdm2 (Homo sapiens), …;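 active = inhibition of at least 50% at 8 µM in the primary screen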
Target sequence (O15151 whole entry, looked up): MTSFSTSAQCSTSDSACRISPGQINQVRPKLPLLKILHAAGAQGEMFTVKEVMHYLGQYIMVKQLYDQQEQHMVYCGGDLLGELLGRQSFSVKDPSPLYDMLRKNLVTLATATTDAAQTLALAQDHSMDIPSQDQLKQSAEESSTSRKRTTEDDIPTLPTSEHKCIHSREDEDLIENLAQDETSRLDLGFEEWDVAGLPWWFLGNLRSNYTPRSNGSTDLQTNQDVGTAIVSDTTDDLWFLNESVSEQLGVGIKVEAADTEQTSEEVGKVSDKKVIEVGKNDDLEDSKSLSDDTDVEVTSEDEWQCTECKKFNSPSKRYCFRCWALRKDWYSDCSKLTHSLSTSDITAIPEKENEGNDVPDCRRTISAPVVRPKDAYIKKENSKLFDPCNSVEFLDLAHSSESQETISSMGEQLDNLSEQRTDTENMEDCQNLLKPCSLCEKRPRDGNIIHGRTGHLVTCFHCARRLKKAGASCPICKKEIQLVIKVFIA
Target sequence (Q00987 whole entry, looked up): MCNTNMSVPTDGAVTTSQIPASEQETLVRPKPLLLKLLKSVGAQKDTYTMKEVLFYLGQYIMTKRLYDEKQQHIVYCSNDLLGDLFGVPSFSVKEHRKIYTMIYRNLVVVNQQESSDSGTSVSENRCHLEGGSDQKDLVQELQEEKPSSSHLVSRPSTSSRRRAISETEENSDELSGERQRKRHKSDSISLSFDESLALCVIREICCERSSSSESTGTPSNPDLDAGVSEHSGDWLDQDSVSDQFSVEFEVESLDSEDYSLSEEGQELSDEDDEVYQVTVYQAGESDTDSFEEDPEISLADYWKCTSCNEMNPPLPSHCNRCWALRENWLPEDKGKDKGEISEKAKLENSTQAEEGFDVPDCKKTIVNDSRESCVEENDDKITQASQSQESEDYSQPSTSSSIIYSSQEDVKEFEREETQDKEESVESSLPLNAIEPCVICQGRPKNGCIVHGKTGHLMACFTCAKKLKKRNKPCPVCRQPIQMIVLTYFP
Gli-Sufu antag: Gli-Sufu pathway antagonists, primary screen, luciferase luminescence, Sufu-KO-LIGHT cells, uHTS; Sufu-KO-LIGHT fibroblasts, Gli luciferase reporter luminescence; inhibition, % at 5 µM; actives 0.74% (n = 340,000); AID 588413, 2011;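 active = inhibition above about 55%, limit read from the data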;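 note: 0% = DMSO-treated cells and 100% = wells with medium but no cells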
697 NFkB conf: PMA/ionomycin-induced NF-kB reporter inhibitors, 697 retest, confirmation, B-cell NF-kB inhibitor project, cell-based, luminescence, single concentration | shares compounds with 697 NFkB inh | 697 B-cell NF-kB luciferase, 16 h | inhibition, % at 4 µM | actives 35% (n = 2,000); in the data active = inhibition mostly above about 28%, no sharp cut-off; inactive = mostly below about 22%
Mdm2-MdmX conf: Mdm2-MdmX complex disruptors, retested hits, confirmation, luminescence, single concentration; Mdm2-MdmX binding, luminescent assay; actives 55% (n = 10,000); shares compounds with Mdm2 MdmX PPI; inhibition, % at 8 µM; AID 489028, 2010; in the data active = inhibition above about 40%
FLuc counter: full-length luciferase signal inhibition, confirmation, counter-screen for Mdm2/MdmX interaction inhibitor project, cell-based, single concentration, SaOS-2 | shares compounds with Mdm2 MdmX PPI | SaOS-2 full-length luciferase counterscreen, luminescence | inhibition, % at 8 µM | actives 77% (n = 6,200) | AID 504607, 2011;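 active = mean inhibition at 8 µM reaching about 37%, which flags the compound as non-specific, limit read from the data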;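 note: p53-null SaOS-2 cells with luciferase driven by a doxycycline-inducible promoter; compound on cells about two nights before reading with doxycycline added after day one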
* marks the source's active call; other numbers are inactive results. An excerpt weighted towards active compounds, which were near 3.8% of everything screened.

How did Cc1cnc(NC(=O)COc2cccc3c2OC(C)(C)C3)s1 do in these assays?
Shn3 inh set2: 4.5; Jurkat NFkB inh: -60.2; 697 NFkB inh: inactive; Mdm2 MdmX PPI: 77.4*; Gli-Sufu antag: -5.6; 697 NFkB conf: inactive; Mdm2-MdmX conf: 68.2*; FLuc counter: 42.5*

What do the screens show for `Cc1ccccc1NC(=O)CCCN1C(=O)C2CC=CCC2C1=O` (centres undefined)?
Shn3 inh set2: -5.2; Jurkat NFkB inh: -13.9; 697 NFkB inh: 17.2; Mdm2 MdmX PPI: 18.2; Gli-Sufu antag: -5.0

How did CC(=O)Nc1nc(C)c(-c2csc(Nc3cccc([N+](=O)[O-])c3)n2)s1 do in these assays?
Shn3 inh set2: 37.3; Jurkat NFkB inh: 17.8; 697 NFkB inh: 45.2*; Mdm2 MdmX PPI: 90.2*; Gli-Sufu antag: -6.5; 697 NFkB conf: 8.9; Mdm2-MdmX conf: 71.2*; FLuc counter: 35.6

Results for C=C1C(=O)[C@]23C[C@H]1CC[C@H]2[C@]1(C)[C@@H](O)CC[C@@](C)(C(=O)O)[C@H]1C[C@@H]3O ?
Shn3 inh set2: 49.2

What do the screens show for `COc1ccc2c(C)cc(=O)oc2c1`?
Shn3 inh set2: 0.0; Gli-Sufu antag: -7.8

What do the screens show for `CCC(=O)/C=C1/Sc2ccc(OC)cc2N1CCO`?
Shn3 inh set2: 8.6; Jurkat NFkB inh: 3.3; 697 NFkB inh: -5.4; Mdm2 MdmX PPI: -4.0; Gli-Sufu antag: -1.1

What do the screens show for `Cc1cccc2nc(COc3ccc(-c4ccccc4)cc3)cn12`?
Jurkat NFkB inh: -26.8; 697 NFkB inh: inactive; Mdm2 MdmX PPI: 63.3*; 697 NFkB conf: -450.5; Mdm2-MdmX conf: 29.6; FLuc counter: 78.1*

What do the screens show for `O=C(Cn1nnc(-c2ccccc2NC(=O)c2ccco2)n1)Nc1ccccc1`?
Shn3 inh set2: 19.9; Jurkat NFkB inh: 33.7; 697 NFkB inh: -0.9; Mdm2 MdmX PPI: 75.8*; Gli-Sufu antag: -1.3; Mdm2-MdmX conf: 41.1*; FLuc counter: 64.1*

How did COc1ccc(OCC(=O)Nc2ccc3c(c2)nc(CCN2CCN(c4ccccn4)CC2)n3C)cc1 do in these assays?
Shn3 inh set2: 4.6

What do the screens show for `COc1ccc(OCCn2cc(/C=C(\C#N)C(=O)NCc3ccco3)c3ccccc32)cc1`?
Shn3 inh set2: -11.1; Jurkat NFkB inh: 3.1; 697 NFkB inh: 15.2; Mdm2 MdmX PPI: 74.7*; Gli-Sufu antag: -8.6; Mdm2-MdmX conf: 42.1*; FLuc counter: 50.7*

How did COc1ccc(NC(=S)Nc2ccc(C)c(Cl)c2)cc1OC do in these assays?
Shn3 inh set2: 3.7; Jurkat NFkB inh: -2.3; 697 NFkB inh: 1.2; Mdm2 MdmX PPI: 11.2; Gli-Sufu antag: 1.5

How did C=C(C)COc1ccc(-c2n[nH]c(C)c2Oc2ccccc2OC)c(O)c1 do in these assays?
Shn3 inh set2: 26.3; Jurkat NFkB inh: 8.1; 697 NFkB inh: 1.3; Mdm2 MdmX PPI: 33.0; Gli-Sufu antag: -16.3

Results for C/C(N)=C(/C#N)C(=O)COC(=O)c1cc(C)n(-c2ccc(F)cc2)c1C ?
Shn3 inh set2: 29.3; Jurkat NFkB inh: -60.7; 697 NFkB inh: -498.0; Mdm2 MdmX PPI: 79.8*; Gli-Sufu antag: -41.3; 697 NFkB conf: -294.5; Mdm2-MdmX conf: 32.5

Results for Cn1c(=NC(=O)CCl)sc2ccccc21 ?
Shn3 inh set2: -16.5; Jurkat NFkB inh: 46.0; 697 NFkB inh: 88.3*; Mdm2 MdmX PPI: 98.4*; Gli-Sufu antag: 6.9; 697 NFkB conf: 79.0*; Mdm2-MdmX conf: 96.9*; FLuc counter: 28.7

How did CC(C)OCCCNC(=O)c1c(N)n(/N=C/c2ccccn2)c2nc3ccccc3nc12 do in these assays?
Shn3 inh set2: 32.1; Jurkat NFkB inh: 38.9; 697 NFkB inh: 44.2*; Mdm2 MdmX PPI: 64.4*; Gli-Sufu antag: 11.6; 697 NFkB conf: 36.8*; Mdm2-MdmX conf: 52.0*; FLuc counter: 63.2*

How did COc1ccc(/C(N)=N/OC(=O)c2cccc([N+](=O)[O-])c2)cc1OC do in these assays?
Shn3 inh set2: -23.7; Jurkat NFkB inh: -60.0; 697 NFkB inh: -47.5; Mdm2 MdmX PPI: -1.5; Gli-Sufu antag: -60.5

Results for CC(C)CN1CCN(C(=O)COC(=O)c2ccc(S(C)(=O)=O)c([N+](=O)[O-])c2)CC1 ?
Shn3 inh set2: 74.7

How did COc1ccc(/C=C/c2ccccc2)cc1[C@H]1[C@H]2C=CC[C@@H](C)[C@@H]2C(=O)N1Cc1ccccc1 do in these assays?
Shn3 inh set2: 35.8; Jurkat NFkB inh: 19.9; 697 NFkB inh: 64.8*; Mdm2 MdmX PPI: 50.0; Gli-Sufu antag: 12.9; 697 NFkB conf: 32.5*; Mdm2-MdmX conf: 21.9

How did CCN1CCN(c2nc3c(c(=O)[nH]c(=O)n3C)n2Cc2ccccc2F)CC1 do in these assays?
Shn3 inh set2: -6.3; Jurkat NFkB inh: 4.7; 697 NFkB inh: 9.6; Mdm2 MdmX PPI: -3.4

What do the screens show for `COc1cc(SC)ccc1C(=O)Nc1ccc(Br)cn1`?
Shn3 inh set2: 75.4; Jurkat NFkB inh: -86.6; 697 NFkB inh: -320.8; Mdm2 MdmX PPI: 60.4*; Gli-Sufu antag: 20.0; 697 NFkB conf: -452.2; Mdm2-MdmX conf: 48.0*; FLuc counter: 126.2*

Results for O=C(c1ccccc1F)N1CCCc2ccccc21 ?
Shn3 inh set2: 16.5; Jurkat NFkB inh: -14.5; 697 NFkB inh: -3.3; Mdm2 MdmX PPI: 9.1; Gli-Sufu antag: 8.3

How did N#Cc1ccc(S(=O)(=O)N2CCN(CC(=O)NCC3(N4CCOCC4)CCCCC3)CC2)cc1 do in these assays?
Shn3 inh set2: -11.3; Jurkat NFkB inh: -7.7; 697 NFkB inh: 6.4; Mdm2 MdmX PPI: -22.1; Gli-Sufu antag: 1.6

Results for O=C(Nc1nc(-c2ccccc2)cs1)c1ccccc1NS(=O)(=O)c1ccc(F)cc1 ?
Shn3 inh set2: 48.6; Jurkat NFkB inh: 12.7; 697 NFkB inh: 47.0*; Mdm2 MdmX PPI: 90.3*; Gli-Sufu antag: 53.5; 697 NFkB conf: 52.3*; Mdm2-MdmX conf: 89.0*; FLuc counter: 25.5

Results for CCCc1c(NC(=O)Nc2ccc(Cl)cc2Cl)cnn1-c1ccccc1 ?
Shn3 inh set2: 23.6; Jurkat NFkB inh: -68.6; 697 NFkB inh: -379.3; Mdm2 MdmX PPI: 85.8*; Gli-Sufu antag: 29.0; 697 NFkB conf: -242.1; Mdm2-MdmX conf: 74.7*; FLuc counter: 42.6*
